Compounds without any hit were thinned out: in the full panel of roughly 79,000, 15% have a hit. Values without a mark were called inactive. Activity calls are given as the source filed them. No stated cut-off is given here; in the data, active means growth inhibition above about 70%; inactive means the rest.

A short description of the test: NCI Yeast Anticancer Drug Screen. Data for the rad52 strain (AID 147).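 Further: 0% = growth of vehicle-treated control cultures.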 The settings on record: S. cerevisiae rad52 mutant growth inhibition; at 11.0 µM; stronger effect = higher value. Summed up: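 Growth of repair-deficient yeast cells was compared between compound-treated and vehicle-treated cultures to give percent inhibition.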
In the case of `CS(=O)(=O)SCc1ccc([N+](=O)[O-])cc1`, the growth inhibition was 90% (active).

As for `Cc1csc(=S)n1OC(=O)NC1CCCCC1`, the growth inhibition is 99% (active).

Regarding `CCOc1ccc(NC(=O)C2=C(C)NC(C)=C(C(=O)Nc3ccc(OCC)cc3)C2c2cccc([N+](=O)[O-])c2)cc1`, the growth inhibition is 5%.

Turning to `CC(C)(C)N=C(NO)c1ccccc1`, the growth inhibition is 8%.

For the compound `CCCCC/C(=C(\C#N)C(=O)OCC)c1ccccc1`, the growth inhibition is 1%.

On to `O=C(NCCCl)Sc1ccc(Cl)cc1`, for which the growth inhibition was 10%.

For the compound `O=C1Nc2ccc(Br)cc2C1=Nc1ccc2c(c1)OCO2`, the growth inhibition is 3%.

Consider `CCC(C)OC(=O)Nc1ccc(C)c(NC(=O)OC(C)CC)c1` (centres undefined), for which the growth inhibition is 3%.

For the compound `O=C(O)c1cc2ccc(Cl)cc2c(O)c1C1=CCCCC1`, the growth inhibition is 26%.

For `CN(C)Cc1cc(N=Nc2ccc(Cl)cc2)ccc1OC(=O)c1ccccc1`, the growth inhibition was 1%.

Turning to `CN1CCN(C(=O)/C=C/C(=O)c2ccccc2)CC1`, the growth inhibition is 24%.

As for `CCCC/C=C/C(C)(C(=O)OCC)C(=O)OCC`, the growth inhibition was -1%.

In the case of `Cc1nc(-c2cc3cc([N+](=O)[O-])ccc3oc2=O)cs1`, the growth inhibition is 47%.

Regarding `Cc1nc2ccccc2nc1NNc1ccccc1`, the growth inhibition was -4%.

On to `CN(C)[C@@H]1C(=O)C(C(N)=O)=C(O)[C@@]2(O)C(=O)C3=C(O)c4c(O)cccc4C[C@H]3C[C@@H]12`, for which the growth inhibition was 17%.

Regarding `COc1ccc(NC(=O)CC2SC(=Nc3ccccc3C)NC2=O)c([N+](=O)[O-])c1` (centres undefined), the growth inhibition is 2%.

In the case of `COc1cc(O)c2c(c1O)C(=O)c1cc(C)ncc1C2=O`, the growth inhibition was 29%.

Take `CSc1nnc(SC)nn1`: the growth inhibition is 0%.

Take `COc1cc(/C=C2\CCC/C(=C\c3ccc(O)c(OC)c3)C2=O)ccc1O`: the growth inhibition was 9%.

With `CN(C)CCNC(=O)c1cccc2cc([N+](=O)[O-])ccc12`, the growth inhibition is 61%.

As to `CCC(C)(C)c1ccc(Oc2cccc(C(=O)O)c2)cc1`, the growth inhibition is 17%.

In the case of `CCCCCCSc1ncnc2[nH]ncc12`, the growth inhibition was 0%.

In the case of `CC(=O)Nc1ccc(/C=C/[N+](=O)[O-])cc1`, the growth inhibition was 43%.

Consider `CCOC(=O)c1[nH]n(-c2ccccc2)c(=O)c1C=NC(=S)C(N)=S`, for which the growth inhibition is 30%.

Consider `CCCC(O)C1CC(C(C)C)CCC1C` (centres undefined), for which the growth inhibition was 2%.

Consider `O=[n+]1c2ccccc2n([O-])c2cc(Br)ccc21`, for which the growth inhibition is 98% (active).

`CN(C)CCNC(=O)c1cccc2c1Oc1c(cccc1[N+](=O)[O-])O2`: the growth inhibition is -12%.

As for `Nc1ncc(-c2ccc(Br)cc2)s1`, the growth inhibition was 36%.

For the compound `Cc1cc2cc3cc(C)c(N)cc3nc2cc1N`, the growth inhibition was -7%.

Turning to `CC12C(=O)OC(=O)C(c3ccccc31)c1ccccc12`, the growth inhibition is -12%.

Consider `c1ccc2c(OCC3CO3)cccc2c1` (centres undefined), for which the growth inhibition was 45%.

On to `CCOC(=N)c1ccc(O)c(OC)c1`, for which the growth inhibition is 0%.

In the case of `Nc1cc(N)c(N=Nc2cccc3c(S(=O)(=O)O)cccc23)cc1N=Nc1cc([N+](=O)[O-])ccc1O`, the growth inhibition is 17%.

On to `COC(=O)Oc1cc(Cl)c(Cl)cc1Cl`, for which the growth inhibition is -1%.

Consider `O=C(O)C1CC(c2ccccc2)=NN1c1ccccc1` (centres undefined), for which the growth inhibition was 4%.

For the compound `COc1cc([C@@H]2c3cc4c(cc3[C@@H](Nc3ccc(NC(=O)c5cc([N+](=O)[O-])cn5C)cc3)[C@H]3COC(=O)[C@H]23)OCO4)cc(OC)c1O`, the growth inhibition was 92% (active).

With `O=C(O)c1ccccc1/C=N/N=C1c2ccccc2-c2ccccc21`, the growth inhibition was -1%.

For the compound `O=C1CC(=O)c2ccccc21`, the growth inhibition is 3%.

Take `Nc1ncnc2c1ncn2C1OC(CO)CC1O` (centres undefined): the growth inhibition is 24%.

The values are drawn from PubChem BioAssay (NCI).
